What all share (assay type): functional
For test [1], the system named is Plasmodium falciparum. Kind of test: GSK_TCMDC: Inhibition of Plasmodium falciparum 3D7 in whole red blood cells, using parasite LDH activity as an index of growth. Test compounds present at 2uM.
The subject of test [2] is Plasmodium falciparum. Kind of test: GSK_TCMDC: Inhibition of Plasmodium falciparum Dd2 in whole red blood cells, using parasite LDH activity as an index of growth. Test compounds present at 2uM.
Another test relates to HepG2. Kind of test: GSK_TCMDC: Percent inhibition of human HepG2 cell line. Test compounds present at 10uM.

Inhibition data for 29 compounds are collected here from ChEMBL document CHEMBL1157539, “Thousands of chemical starting points for antimalarial lead identification” (Nature, 2010).

Structures are written as SMILES.

As a reminder, the Inhibition is the relative decrease from the control value, in per cent. A higher Inhibition goes with a response far below the control. Turning to `CCCC(N)C(=O)NC1CCN(c2c(F)c(N)c3c(=O)c(C(=O)O)cn4c3c2Oc2ccccc2-4)C1.Cl` (configuration not stated), the Inhibition amounted to 98% in the test with Plasmodium falciparum [1], 98% in the test with Plasmodium falciparum [2] and 66% in the test on HepG2.

`Cc1cccc(-n2c(Nc3ccc(C)c(Cl)c3)nc3ccc(S(=O)(=O)NC(C)C(C)C)cc32)c1` (configuration not stated): the Inhibition came to 97% with Plasmodium falciparum [1], 97% in the test on Plasmodium falciparum [2] and 0% in the test with HepG2.

Regarding `Cc1cccc2nc(-c3cccc(-c4ccc(NC(=O)Cc5ccccn5)cc4)c3)[nH]c12`, the figures for the Inhibition in the test on Plasmodium falciparum [1], in the test with Plasmodium falciparum [2] and with HepG2 were 94%, 57% and 25%, respectively.

Turning to `COc1ccc(O)cc1/C=N/Nc1ccnc2cc(Cl)ccc12`, the Inhibition in the test on Plasmodium falciparum [1] was determined as 100%; in the test on Plasmodium falciparum [2], 92%; with HepG2 it was 0%.

Consider `COC(=O)CCCCOc1c(OC)cc(Cc2cnc(N)nc2N)cc1OC`, for which the figures for the Inhibition in the test with Plasmodium falciparum [1], in the test with Plasmodium falciparum [2] and with HepG2 were 93%, 0% and 0%, respectively.

As for `CCc1ccc(C2CCN(CCCCNC(=O)c3ccc(-c4ccc(C#N)cc4)cc3)CC2)c(OCCO)c1.Cl`, the Inhibition in the test on Plasmodium falciparum [1] amounted to 94%; in the test with Plasmodium falciparum [2], 61%; in the test on HepG2 it was 24%.

Turning to `C=CCOC(=O)N1CCC(CNCc2ccc(-c3ccc(-c4nc5ccccc5[nH]4)s3)cc2)C1.O=C(O)C(F)(F)F` (configuration not stated), the Inhibition in the test on Plasmodium falciparum [1] came to 100%; with Plasmodium falciparum [2], 76%; in the test with HepG2 it was 29%.

As to `O=C(Nc1ccccc1)Nc1cccc(-c2ccc(-c3nc4cc(C(F)(F)F)ccc4[nH]3)cc2)c1`, the results for the Inhibition in the test with Plasmodium falciparum [1], in the test with Plasmodium falciparum [2] and with HepG2 were 100%, 37% and 48%, respectively.

Regarding `Cc1nc2ccc(NC(=O)Nc3ccnc4ccc(C(F)(F)F)cc34)cc2o1`, the figures for the Inhibition with Plasmodium falciparum [1], in the test on Plasmodium falciparum [2] and with HepG2 were 89%, 24% and 20%, respectively.

`CN1CCN(CC(=O)Nc2ccc(-c3cccc(-c4nc5cc(C(F)(F)F)ccc5[nH]4)c3)cc2)CC1`: the values for the Inhibition in the test with Plasmodium falciparum [1], in the test on Plasmodium falciparum [2] and in the test with HepG2 were 100%, 93% and 45%, respectively.

In the case of `Cc1ccc(-c2ccn(Cc3cccc(OCc4ccccc4)c3)n2)cn1.Cc1ccc(-c2ccnn2Cc2cccc(OCc3ccccc3)c2)cn1`, the figures for the Inhibition in the test on Plasmodium falciparum [1], in the test on Plasmodium falciparum [2] and with HepG2 were 82%, 64% and 0%, respectively.

For `CNC(=O)c1ccccc1Nc1nc(Nc2ccc(C(=O)O)cc2)ncc1Cl.Cl`, the Inhibition with Plasmodium falciparum [1] was found to be 92%; in the test on Plasmodium falciparum [2] it was 92%; with HepG2, 60%.

For the compound `COc1ccc2c(c1)CC(CNC[C@H](O)c1cccc(Cl)c1)CC2` (some centres not stated), the Inhibition with Plasmodium falciparum [1] was 94%; in the test on Plasmodium falciparum [2], 73%; in the test with HepG2, 1%.

With `O=C(O)C(F)(F)F.c1ccc(CCNCc2ccc(-c3ccc(CNc4ccc5ncccc5c4)cc3)cc2)cc1`, the Inhibition was 96% with Plasmodium falciparum [1], 27% in the test with Plasmodium falciparum [2] and 36% with HepG2.

Turning to `Cl.N=c1c2c(n(Cc3cccc(Cl)c3)c3c1CCC3)CCCC2`, the Inhibition worked out at 97% with Plasmodium falciparum [1], 86% in the test on Plasmodium falciparum [2] and 0% in the test on HepG2.

Turning to `CCOc1ccc(Nc2ccc3nonc3c2S(=O)(=O)Nc2ccc(OCC)cc2)cc1`, the Inhibition with Plasmodium falciparum [1] is 100%; in the test on Plasmodium falciparum [2], 93%; in the test on HepG2, 6%.

In the case of `CC(C)(CNCc1ccccc1)c1nc(-c2ccc(Cl)c(O)c2)c(-c2ccncc2)[nH]1.Cl`, the results for the Inhibition in the test on Plasmodium falciparum [1], in the test on Plasmodium falciparum [2] and with HepG2 were 100%, 99% and 77%, respectively.

As to `Nc1cnc(C#Cc2cc3ncnc(N(CCN4CCOCC4)c4ccc(OCc5cccc(F)c5)c(Cl)c4)c3s2)cn1`, the Inhibition in the test on Plasmodium falciparum [1] is 87%; with Plasmodium falciparum [2], 57%; in the test on HepG2, 0%.

In the case of `O=C(Nc1ccc(N2CCN(Cc3c[nH]c4cc(F)ccc34)CC2)cc1)c1ccccc1-c1ccc(C(F)(F)F)cc1`, the Inhibition turned out to be 85% in the test on Plasmodium falciparum [1], 7% with Plasmodium falciparum [2] and 20% in the test with HepG2.

As for `Cl.c1cc(CNC2Cc3ccccc3C2)cc(-c2cnc(N3CCNCC3)nc2)c1`, the Inhibition is recorded as 93% in the test with Plasmodium falciparum [1], 65% in the test on Plasmodium falciparum [2] and 43% in the test with HepG2.

Turning to `CCN(CC)/C(=N\CCCCCC/N=C(\NC(=N)c1ccc(Cl)cc1)N(CC)CC)NC(=N)c1ccc(Cl)cc1`, the Inhibition with Plasmodium falciparum [1] was 97%; in the test with Plasmodium falciparum [2], 99%; in the test with HepG2 it was 1%.

For `Cc1ccc2c(=O)n(C)c(=O)n(C)c2n1`, the Inhibition was determined as 98% with Plasmodium falciparum [1], 0% with Plasmodium falciparum [2] and 15% in the test with HepG2.

In the case of `Br.CC1(C)NC(N)=NC(=N)N1OCCCCCCOc1ccc(Cl)c2ccccc12`, the Inhibition was 91% with Plasmodium falciparum [1], 94% with Plasmodium falciparum [2] and 62% in the test with HepG2.

With `Cl.N=C(N)NCCCN(Cc1ccccc1)c1ccccc1`, the Inhibition is reported as 100% in the test on Plasmodium falciparum [1], 97% with Plasmodium falciparum [2] and 0% in the test on HepG2.

Regarding `CC(CN(C)C)C(=O)Nc1cccc(-c2ccc(-c3nc4cc(F)ccc4[nH]3)cc2)c1` (configuration not stated), the Inhibition came out at 100% in the test with Plasmodium falciparum [1], 100% with Plasmodium falciparum [2] and 11% in the test with HepG2.

For `Oc1c(C(Nc2nc3ccccc3s2)c2ccc(OC(F)F)cc2)ccc2cccnc12` (configuration not stated), the Inhibition in the test on Plasmodium falciparum [1] is reported as 92%; in the test on Plasmodium falciparum [2], 85%; in the test on HepG2, 62%.

Regarding `CS(=O)(=O)CCOCc1ccc(-c2ccc3ncnc(Nc4ccc(OCc5cccc(F)c5)c(Cl)c4)c3c2)o1`, the Inhibition in the test with Plasmodium falciparum [1] amounted to 96%; in the test on Plasmodium falciparum [2], 43%; in the test with HepG2, 1%.

`Cc1cc(C)cc(OCC(O)CN(Cc2cc(Cl)cc(Cl)c2)C(=O)Nc2ccccc2Cl)c1` (configuration not stated): the Inhibition in the test with Plasmodium falciparum [1] is given as 93%; in the test on Plasmodium falciparum [2], 37%; with HepG2, 0%.

Regarding `O=C(O)C(F)(F)F.c1cncc(CCNCc2cccc(-c3ccc(-c4nc5ccccc5[nH]4)s3)c2)c1`, the Inhibition in the test on Plasmodium falciparum [1] came out at 100%; in the test with Plasmodium falciparum [2], 97%; in the test on HepG2, 8%.
